PubChem BioAssay AID651768 (National Center for Advancing Translational Sciences (NCATS), 2012)
Screen size: about 360,000 compounds; about 1,700 (0.47%) were called active. Another 2% or so got no clear call; they are omitted. What follows is part of a selection rich in actives, with near analogues and random picks from the rest. A number with no mark means an inactive call. Calls come from the whole dose curve; as a rule, active = well fitted inhibition curve with a large enough effect; inconclusive = small, poorly fitted or top-dose-only effect; inactive = no such curve, though single readings can be large or run the other way.

These molecules were tested against Bifunctional 3'-5' exonuclease/ATP-dependent helicase WRN (Homo sapiens) (UniProt Q14191) (assay: qHTS for Inhibitors of WRN Helicase). Conditions: WRN helicase unwinding, fluorescent forked duplex, kinetic; series mostly up to 114 µM; activity change, negative = inhibition: at the top concentration.
Procedure, shortened: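 Kinetic red-fluorescence monitoring (525/598 nm) tracks WRN helicase activity after 100 nM fluorophore-quencher forked duplex and 2 mM ATP are added to 20 nM enzyme pretreated 15 min at room temperature with compound.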
% is set by controls: 0 for no effect and ±100 for the full control effect; potency is the fitted concentration of half-maximal effect.
Note: nearly all actives have a fitted effect of over 55% in size.

Chain of Bifunctional 3'-5' exonuclease/ATP-dependent helicase WRN (Homo sapiens) (Q14191 whole entry, looked up): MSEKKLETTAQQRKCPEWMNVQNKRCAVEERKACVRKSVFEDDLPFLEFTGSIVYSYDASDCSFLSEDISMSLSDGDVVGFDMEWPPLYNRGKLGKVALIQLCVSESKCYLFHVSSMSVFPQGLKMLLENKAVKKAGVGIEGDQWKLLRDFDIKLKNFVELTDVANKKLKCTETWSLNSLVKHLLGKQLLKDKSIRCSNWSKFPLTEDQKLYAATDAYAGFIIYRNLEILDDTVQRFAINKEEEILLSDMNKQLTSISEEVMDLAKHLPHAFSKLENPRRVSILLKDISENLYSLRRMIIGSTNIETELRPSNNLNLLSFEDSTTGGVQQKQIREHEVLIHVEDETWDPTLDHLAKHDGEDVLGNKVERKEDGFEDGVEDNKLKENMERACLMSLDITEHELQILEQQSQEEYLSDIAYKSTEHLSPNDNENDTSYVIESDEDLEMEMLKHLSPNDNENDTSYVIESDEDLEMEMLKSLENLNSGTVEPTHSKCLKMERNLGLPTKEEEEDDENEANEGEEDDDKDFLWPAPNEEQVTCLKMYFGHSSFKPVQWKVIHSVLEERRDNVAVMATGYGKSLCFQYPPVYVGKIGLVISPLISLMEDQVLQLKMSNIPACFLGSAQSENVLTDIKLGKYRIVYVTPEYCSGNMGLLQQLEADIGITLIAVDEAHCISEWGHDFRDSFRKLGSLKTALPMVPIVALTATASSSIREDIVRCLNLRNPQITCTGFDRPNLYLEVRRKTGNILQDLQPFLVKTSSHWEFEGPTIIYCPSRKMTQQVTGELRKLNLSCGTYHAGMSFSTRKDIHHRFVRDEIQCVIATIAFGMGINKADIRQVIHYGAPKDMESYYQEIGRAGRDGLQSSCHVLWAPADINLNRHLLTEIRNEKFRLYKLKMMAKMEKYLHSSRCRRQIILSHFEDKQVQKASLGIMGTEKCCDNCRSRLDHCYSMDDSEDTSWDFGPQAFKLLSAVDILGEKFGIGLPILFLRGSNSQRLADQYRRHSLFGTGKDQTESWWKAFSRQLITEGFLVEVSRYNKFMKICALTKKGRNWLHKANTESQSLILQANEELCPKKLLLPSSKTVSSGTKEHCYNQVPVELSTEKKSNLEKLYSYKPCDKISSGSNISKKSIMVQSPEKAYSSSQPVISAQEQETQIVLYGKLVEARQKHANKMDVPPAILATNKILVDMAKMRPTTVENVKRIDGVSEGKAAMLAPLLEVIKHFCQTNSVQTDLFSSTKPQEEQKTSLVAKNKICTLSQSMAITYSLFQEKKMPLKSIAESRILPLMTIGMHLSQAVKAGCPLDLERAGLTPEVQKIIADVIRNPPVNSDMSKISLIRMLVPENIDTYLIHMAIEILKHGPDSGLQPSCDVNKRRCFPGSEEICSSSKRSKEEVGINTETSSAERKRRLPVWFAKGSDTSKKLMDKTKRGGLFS

SMILES	activity change, negative = inhibition	Potency
CCOc1cnc(C(=O)NNC(=O)c2ccccc2Br)o1	-11.3%	
COC(=O)[C@@]1(Cc2ccc(F)cc2)[C@H]2c3cc(C(=O)N4CCCC4)n(C[C@H](O)CO)c3C[C@H]2CN1C(=O)c1ccccc1	-0.35%	
CCc1c(-c2ccc(F)cc2)ncn1Cc1cccc(-c2ccccc2)c1	0.397%	
COC(=O)C1=C(C(=O)OC)[C@@H]2N(C)c3ccccc3[C@@]23C[C@@H](C(=O)OC)N(C(=O)c2ccco2)C3=N1	2.76%	
COC(=O)CN1C(=O)N/C(=C/c2ccc(OC)c(C)c2OC)C1=O	-4.64%	
O=c1/c(=C/c2ccc(CNS(=O)(=O)c3ccccc3)o2)sc2n1CCN=2	-17.2% [at 57.1 µM]	
CN(C)c1nc(NN)nc(Nc2ccc(F)cc2)n1	-7.55%	
O=C(Nc1ccccc1)c1nnsc1S(=O)(=O)c1ccc(Cl)cc1		44.7 µM (active)
Cn1sc(=O)c2cc(S(=O)(=O)NC3CC3)ccc21		44.7 µM (active)
C[N+](C)(CCCCCC[N+](C)(C)CCCN1C(=O)c2cccc3cccc(c23)C1=O)CCCN1C(=O)c2cccc3cccc(c23)C1=O		44.7 µM (active)
CC(C)CCN1C(=O)c2ccc(C(=O)Nc3cccc(S(N)(=O)=O)c3)cc2C1=O	-16.1%	
O=C1C2C3C=CC(C4CC34)C2C(=O)N1/N=C/c1ccc(-c2ccccc2[N+](=O)[O-])o1 (stereo not given)	-4.13%	
C[C@@H]1CN([C@H](C)CO)C(=O)CCCn2cc(nn2)CO[C@H]1CN(C)S(=O)(=O)c1ccc(Oc2ccccc2)nc1	6.33%	
O=C(NNc1c2ccccc2nc2ccccc12)c1cc2ccccc2cc1O	-16.5% [at 57.1 µM]	
CCCC1(C(=O)OC)NC(c2ccco2)C2C(=O)N(C)C(=O)C21 (stereo not given)	7.98%	
CCOc1ncccc1C(=O)NNC(=O)c1cccc(S(=O)(=O)Nc2ccccc2OC)c1	-11.4%	
CC(=O)Nc1ccc(Nc2c3ccccc3nc3ccccc23)cc1		25.1 µM (active)
CC(C)c1ccc2c(c1)c(SC(C)(C)C)c(CC(C)(C)C(=O)O)n2Cc1ccc(Cl)cc1		50.1 µM (active)
O=c1[nH]oc(O)c1-c1ncc(C(F)(F)F)cc1Cl	-5.42%	
N#Cc1ccc(-c2nc3c(Cl)cc(C(F)(F)F)cn3c2Cc2ccccc2C(F)(F)F)cc1	0.352%	
CCN1CCC(O)(/C=C/c2ccc(C)cc2)C(C(=O)/C=C/c2ccc(C)cc2)C1 (stereo not given)		14.1 µM (active)
S=c1[nH]nc(-c2cc(-c3ccccc3)n[nH]2)n1/N=C/c1c2ccccc2cc2ccccc12		50.1 µM (active)
CC1=CC2=NC(=O)CC(C)(C(=O)N(CC(=O)NC(C)(C)C)Cc3ccccc3)N2C=C1 (stereo not given)	-0.725%	

SMILES	activity change, negative = inhibition	Potency
Cc1c(CC(=O)N2CCN(C(=O)C3COc4ccccc4O3)CC2)c(=O)oc2c(O)c(O)ccc12 (stereo not given)		10 µM (active)
O=C(CCS(=O)(=O)c1ccc(Br)cc1)NCCc1ccc(Cl)cc1	-8.96% [at 11.6 µM]	
Cc1sc2nc(CSCC(=O)Nc3c(Cl)cccc3Cl)[nH]c(=O)c2c1C	-17.4% [at 57.1 µM]	
CCCNC(=O)C1(C)CCCN(Cc2cccc(C(F)(F)F)c2)C1 (stereo not given)	1.01%	
CC(C)OC(=O)c1ccc(NCc2cc(O)ccc2O)cc1Cl	-17%	
O=C(OC12CC3CC(CC(C3)C1)C2)c1ccc(NCc2cc(O)ccc2O)cc1	-8.66%	
COc1ccc(/C=C2/C(=O)N(c3ccccc3)N=C2C)c(OC)c1	-30.6% [at 11.6 µM]	
O=C(c1ccc(Cl)c(S(=O)(=O)N2CCCCCC2)c1)N1CCN(c2ccc(O)cc2)CC1	1.3%	
CN1C=CC=C/C1=C1\SC(=S)N(Cc2ccccc2)C1=O	-16.5%	
NC(=O)c1c(NC(=O)CSc2nnc(-c3ccco3)n2N)sc2c1CCCC2		50.1 µM (active)
CC(C(=O)Nc1ccc(O)c(C(=O)O)c1)N1C(=O)/C(=C/c2cccs2)SC1=S (stereo not given)	-16.7% [at 11.6 µM]	
O=C1CSC(=S)N1/N=C/c1ccc(O)c([N+](=O)[O-])c1		79.4 µM (active)
CN(C(=O)COC(=O)Cc1ccccc1[N+](=O)[O-])C1CCS(=O)(=O)C1 (stereo not given)	-0.143%	
CCOc1ccc(CCN2C(=O)C(=O)N([C@@H](CC(C)C)CN3CCC[C@H]3CN3C(=O)C(=O)NC[C@@H]3Cc3ccccc3)C[C@@H]2CC(C)C)cc1	-0.85%	
O=C(c1ccccc1)c1cc(-c2ccccn2)c(N2CCOCC2)s1	1.8%	
O=C(/C=C/Sc1ncn[nH]1)c1ccc(Cl)cc1		35.5 µM (active)
CSc1nc(-c2ccco2)nn1C(=O)c1ccccc1Cl	1.96%	
CCCCCNC(=O)C1C(=O)Nc2ccccc2C(=O)N1C(C)(C)C (stereo not given)	4.68%	
COC(=O)CCCCC1=CCC2C(=O)C=C(O)C2C1 (stereo not given)		50.1 µM (active)
CCOC(=O)N1CCN(C(=O)COC(=O)c2cccc(S(C)(=O)=O)c2)CC1	-2.83%	
COc1ccc(OC)c(/C=N/NC(=O)c2ccc[n+](CC(=O)c3ccccc3)c2)c1	-1.88%	
O=C(c1ccccc1)c1ccc(OC(=O)N2CCCC2)cc1	1.88%	
CC1CN(/C=C/C(=O)C(F)(F)F)CC(C)O1 (stereo not given)	-7.09%	

SMILES	activity change, negative = inhibition	Potency
CCN1CCC2(CC1)N=C(c1ccc(F)cc1)C(=S)N2C(=O)c1ccc(C)cc1	-10.9%	
COc1ccc(C(O)c2nc(-c3ccc(OC)nc3)cs2)cc1 (stereo not given)	-0.589%	
CCC(CC)NC(=O)CSc1nnc(-c2c[nH]c3ccccc23)o1	7.97%	
CCCC(NCC(=O)Nc1ccccc1C(=O)NC1CC1)c1ccccc1 (stereo not given)	0.331%	
COc1ccc(Br)c(Cn2c(C)c(C(=O)NCc3cccs3)sc2=O)c1	1.69% [at 57.1 µM]	
CC1CCCN(C(=O)c2ccc3c(c2)C(=O)N(CCC2=CCCCC2)C3=O)C1 (stereo not given)	0.2%	
Cc1cccc(C(=O)NNC(=O)CSc2nnc(C(C)C)n2C)c1	-22%	
Cc1ccc(NC(=O)Cn2sc3ccccc3c2=O)cc1	0.388%	
O=C(Nc1ccccc1Cl)c1ccccc1S(=O)(=O)c1ccccc1[N+](=O)[O-]	-2.06%	
COc1ccc(OC(C)C(=O)Nc2cccnc2)cc1 (stereo not given)	2.46%	
O=C(CN1CCN(c2ccccc2F)CC1)c1ccc2c(c1)OCO2	-4.89%	
O=C(Cn1nnc2ccccc2c1=O)NCc1ccc(Cl)cc1	7.75%	
O=C(NCCCn1ccnc1)C(=O)c1cn(CC(=O)N2CCCCCC2)c2ccccc12	-2.75%	
Cc1ccccc1NC(=O)CN1C(=O)N/C(=C\c2cccn2-c2cccc(C(=O)O)c2)C1=O		10.6 µM (active)
O=C(c1ncn2c1c(=O)[nH]c1ccccc12)N1CCc2ccccc2C1	2.79%	
CS(=O)(=O)N1CCCCC1c1cc(C(=O)NCc2ccccc2)no1 (stereo not given)	-12.7%	
COCCN(Cc1cc2cc3c(cc2nc1Cl)OCO3)C(=O)c1cccc(C)c1	6.25%	
Cc1cc(C)nc(S/C=C/C(=O)c2ccccc2)n1	-24.2%	
COc1ccccc1C(CNC(=O)c1cccc(NS(=O)(=O)c2ccc(Br)cc2)c1)N(C)C (stereo not given)	3.56%	
CC(=O)Nc1nc(N(C)C)nc(N(C)C)n1	-1.07%	
C[C@H]1CN([C@@H](C)CO)C(=O)c2cc(-c3ccccc3F)cnc2O[C@H]1CN(C)C(=O)C1CCOCC1	2.75%	
O=C(CCCN1C(=O)c2cccc3cccc(c23)C1=O)N1CCN(Cc2ccc3c(c2)OCO3)CC1	4.65%	
COc1ccc(C)cc1NC(=O)CN(C)S(=O)(=O)c1ccc2c(c1)n(C)c(=O)c(=O)n2C	6.64%	

SMILES	activity change, negative = inhibition	Potency
O=C(CSC(=S)N1CCCCC1)c1c(F)cccc1F	8.5%	
O=C(Nc1ccccc1Cl)/C(Cl)=C(\Cl)S(=O)c1ccccc1 (stereo not given)		2.51 µM (active)
CS/C(=C\[N+](=O)[O-])Nc1ccc(C)cc1	-4.16%	
COC(=O)[C@@]12C[C@@H](CC(=O)N3CCC(c4ccccc4)CC3)C(=O)N(Cc3ccccc3)C1=CCC(C)(C)C2	-4.93%	
CCOC(=O)c1sc2nc(CSCC(=O)OCc3ccc(C(=O)OC)o3)[nH]c(=O)c2c1C	-1.35%	
COc1ccc(NCc2nnc(SCc3ccccc3)n2-c2ccc(OC)cc2)cc1	-8.11%	
Cc1ccccc1-n1nc(C)c2c1N=C1C(Cl)=CC(Cl)=CN1C2c1ccc(C(=O)O)cc1 (stereo not given)	-9.87%	
Cc1cc(C)c(S(=O)(=O)c2ccccc2)c(OC(=O)c2c(F)cccc2Cl)n1	-13.3%	
O=C(CC[C@H]1O[C@@H](n2ccc(=O)[nH]c2=O)[C@H](O)[C@@H]1O)N[C@H](Cc1ccccc1)C(=O)NCCCN1CCCC1=O	-15%	
Cc1cc(C(=O)OC(C)C(=O)Nc2cccc(S(=O)(=O)N3CCOCC3)c2)c(C)o1 (stereo not given)	-4.49%	
CCCCSc1nnc2c(n1)OC=Nc1ccccc1-2	1.18%	
O=S(=O)(Nc1ccc(O)c2ccccc12)c1ccc(OC(F)(F)F)cc1		56.2 µM (active)
CC[C@]12c3[nH]c4ccc(OC)cc4c3CCN1C(=O)C(CC(=O)NCCN1CCOCC1)C[C@@H]2C(=O)N1CCN(C(=O)C2CC2)CC1 (stereo not given in full)	10.8%	
CCOP1(=O)C=C(C(C)(C)C)OC1c1ccc(F)cc1 (stereo not given)	2.89%	
Cc1ccnc(SC2CC(=O)N(c3ccccc3)C2=O)n1 (stereo not given)	-4.59%	
C=C(C)C(=O)Nc1cccc(C2=NOC3(C2)C[C@H](C(N)=O)N(C(=O)C(c2ccccc2)c2ccccc2)C3)c1 (stereo not given in full)		50.1 µM (active)
Cc1nc2ccc(S(=O)(=O)NCC(=O)O)cc2s1	2.69%	
CCCCOc1ccc(Cl)cc1CSc1nncn1N	3.38%	
CCOC(=O)c1c(NC(=O)CSc2nnc(CN3CCOCC3)n2C)sc2c1CCCC2	-0.021%	
O=C(N/N=C/c1ccco1)c1ccc(NC(=O)C2CC2)cc1	-6.2%	
Cc1ccc(S(=O)(=O)N(c2cccc(C)c2)C2CCS(=O)(=O)C2)cc1 (stereo not given)	5.52%	
